In PubChem BioAssay (NCATS):
Where “and” joins values, the source holds several entries; their conditions need not be identical. Equal values may be shown once. Inconclusive results are not listed. Entries that show only a call come without a potency. A structure can be active in one record and inactive in another. Calls of active or inactive are those of the source. Calls follow the shape of the dose curve; as a rule, active = well fitted inhibition curve with a large enough effect; inconclusive = small, poorly fitted or top-dose-only effect; inactive = flat fitted curve, though single readings scatter. Non-standard residues stand in square brackets, D forms with d. Residues, ends and D or L forms follow the SMILES beside them. *: point of attachment. Nva = CCC[C@H](N)C(=O)O; Cbz = O=C(OCc1ccccc1)*

test: P-glycoprotein substrates identified in KB-8-5-11 adenocarcinoma cell line, qHTS therapeutic library screen (AID 1346987); settings: KB-8-5-11 (P-gp overexpressing) viability, CellTiter-Glo, 72 h; series mostly up to 44.5 µM; also: nearly all actives have a fitted effect of over 65% in size
Source text: The ATP-binding cassette transporters P-glycoprotein (P-gp) is known to limit brain penetration of many chemotherapy drugs. […] As such, we developed a high-throughput screen (HTS) to identify substrates of P-gp from a series of chemical libraries including the National Center for Advancing Translational Sciences Pharmaceutical Collection NPC, 2,816 compounds), testing a total of 10,804 compounds, most of which have known mechanisms of action. We used the CellTiter-Glo viability assay to test library compounds against the parental KB-3-1 human cervical adenocarcinoma cell line and the colchicine-selected sub-line KB-8-5-11 that over-expresses P-gp. KB-8-5-11 cells were also tested in the presence of a P-gp inhibitor (tariquidar) to assess reversability of transporter-mediated resistance. Of the tested compounds, a total of 90 P-gp substrates were identified including 55 newly identified P-gp substrates. Substrates were confirmed using an orthogonal killing assay against HEK-293 cells transfected with P-gp. As exemplars, we confirmed that […] (cyclin-dependent kinase inhibitor); AT9283, (Janus kinase 2/3 inhibitor); ispinesib (kinesin spindle protein inhibitor); gedatolisib (PKI-587, phosphoinositide 3-kinase/mammalian target of rampamycin inhibitor); GSK-690693 (AKT inhibitor); and KW-2478 (heat shock protein 90 inhibitor) were substrates , and direct ATPase stimulation was assessed. ABCG2 was also found to confer high levels of resistance to AT9283, GSK-690693 and gedatolisib, while ispinesib, AT7519 and KW-2478 were weaker substrates.
The HeLa derivative cell line, KB-3-1, and its colchicine-selected, P-gp-overexpressing subline, KB-8-5-11 were maintained in DMEM with 10% FCS and Pen/Strep with glutamine at 37 degree C in 5% CO2. For KB-8-5-11 cells, colchicine was added to the medium at a concentration of 100 ng/mL. HEK-293 cells transfected with empty vector (pcDNA) or vector containing human ABCB1 (MDR-19) or ABCG2 (R-5) have been described previously (Robey, Lin, Qiu, Chan & Bates, 2011) and were maintained in EMEM supplemented with 10% FCS, Pen/Strep and glutamine with 2 mg/ml G418 to select for the expression of the transporter. Cultures were confirmed to be free of mycoplasma infection using the MycoAlert Mycoplasma Detection Kit (Lonza, Walkersville, MD). For the screen, assay medium was identical to culture medium except for KB-8-5-11 where colchicine was excluded from the medium.
All cell lines were plated into 1536-well plates at 500 cells/well in 5 uL media. Compounds were then pinned in dose-response using a 1536-head pin tool (Kalypsis, San Diego, CA) and plates were incubated at 37 degree C in 5% CO2 for an additional 72 h. CellTiter-Glo reagent (Promega) was dispensed into the wells, incubated for 5 min and luminescence was read on a ViewLux instrument (Perkin-Elmer). Cytotoxic compounds were defined as those that yielded a curve class of -1.1, -1.2, -2.1, -2.2, -2.3, or -2.4, a maximum response of >50% and an AC50 of < 10 uM. Cherry-picked hits from screening analysis were tested with both the KB pair of cell lines, and the pcDNA (empty vector control) and MDR-19 (P-gp overexpressing) pair were tested, in the absence and presence of tariquidar.
Potency is read from the fitted curve at half-maximal effect.

Q: For `O=[N+]([O-])c1cn2c(n1)OC[C@@H](OCc1ccc(OC(F)(F)F)cc1)C2`, which Potency is on record?
A: inactive

Q: With `CCCc1nc(C(C)(C)O)c(C(=O)O)n1Cc1ccc(-c2ccccc2-c2nn[nH]n2)cc1` as the molecule, how does the Potency read?
A: inactive

Q: Which Potency does the source give for `C=C1C(=CC=C2CCC[C@]3(C)[C@@H]([C@H](C)CCCC(C)(C)O)CC[C@@H]23)C[C@@H](O)C[C@@H]1O` here?
A: inactive

Q: With `CCc1ccc(C(=O)Nc2cc(CN3CCN(C)CC3)cc(C(F)(F)F)c2)cc1C#Cc1cnc2ccnn2c1` as the molecule, how does the Potency read?
A: 8.33 µM (active) and 3.66 µM (active)

Q: With `C=C(C)[C@@H]1CC[C@]2(C)CC[C@]3(C)[C@H](CC[C@@H]4[C@@]5(C)CC[C@H](O)C(C)(C)[C@H]5CC[C@]43C)[C@@H]12` as the molecule, how does the Potency read?
A: inactive

Q: Which Potency does the source give for `CC1(C)O[C@@H]2C[C@H]3[C@@H]4CCC5=CC(=O)C=C[C@]5(C)[C@@H]4[C@@H](O)C[C@]3(C)[C@]2(C(=O)CO)O1` here?
A: inactive

Q: For `Cc1cn([C@@H]2O[C@H](CO)[C@@H](O)[C@H]2F)c(=O)[nH]c1=O`, which Potency is on record?
A: inactive

Q: With `c1cc(N[C@@H]2CCNC2)nc(-c2cnc3ccc(-c4cn[nH]c4)cn23)c1` as the molecule, how does the Potency read?
A: inactive

Q: With `C[N+]1(C)[C@@H]2C[C@@H](OC(=O)C(O)(c3cccs3)c3cccs3)C[C@H]1[C@@H]1O[C@@H]12` as the molecule, how does the Potency read?
A: inactive

Q: For `Nc1ccc(C(=O)Nc2cccc(-c3nc(N4CCOCC4)c4oc5ncccc5c4n3)c2)cn1`, which Potency is on record?
A: inactive and 9.2 µM (active)

Q: With `FC(F)c1nc2ccccc2n1-c1nc(N2CCOCC2)nc(N2CCOCC2)n1` as the molecule, how does the Potency read?
A: 1.16 µM (active)

Q: For `COc1cccc2c1C(=O)c1c(O)c3c(c(O)c1C2=O)C[C@@](O)(C(=O)CO)C[C@@H]3O[C@H]1C[C@H](N)[C@H](OC2CCCCO2)[C@H](C)O1` (stereo not given in full), which Potency is on record?
A: 5.26 µM (active)

Q: With `CCN(CC)CCNC(=O)c1c(C)[nH]c(C=C2C(=O)Nc3ccc(F)cc32)c1C` as the molecule, how does the Potency read?
A: 1.21 µM (active)

Q: For `O=C1NC(=O)C(=Cc2ccc3nccc(-c4ccncc4)c3c2)S1`, which Potency is on record?
A: 0.418 µM (active)

Q: For `C[C@H](NC(=O)[C@@H](O)c1cc(F)cc(F)c1)C(=O)N[C@@H]1C(=O)N(C)c2ccccc2-c2ccccc21`, which Potency is on record?
A: inactive

Q: For `Oc1ccc([C@@H]2Oc3ccc(O)cc3[C@@H]3CCC[C@@H]32)cc1`, which Potency is on record?
A: 5.9 µM (active) and 5.8 µM (active)

Q: Which Potency does the source give for `Cc1nc(NC(=O)N2CCC[C@@H]2C(N)=O)sc1-c1ccnc(C(C)(C)C(F)(F)F)c1` here?
A: 6.62 µM (active)

Q: With `CC(C)(O)[C@H]1CC[C@@](C)([C@H]2[C@@H](O)C[C@@]3(C)[C@@H]4C[C@H](O[C@@H]5O[C@H](CO)[C@@H](O)[C@H](O)[C@@H]5O)[C@H]5C(C)(C)[C@@H](O[C@@H]6OC[C@@H](O)[C@H](O)[C@@H]6O)CC[C@@]56C[C@@]46CC[C@]23C)O1` as the molecule, how does the Potency read?
A: inactive

Q: Which Potency does the source give for `O=C(O)CCCCC(CCSCc1ccccc1)SCc1ccccc1` (stereo not given) here?
A: inactive

Q: Which Potency does the source give for `OC[C@@H](O)[C@@H](O)[C@H](O)[C@@H](O)CO` here?
A: inactive

Q: For `CC(C)n1cnc2c(NCCc3ccc(O)cc3)nc(-c3csc4ccccc34)nc21`, which Potency is on record?
A: 20.9 µM (active) and 20.6 µM (active)

Q: With `Cn1cc(C=CC(=O)c2cccc(F)c2)cc1C=CC(=O)NO` as the molecule, how does the Potency read?
A: inactive

Q: With `Cn1cc(CNCC2CCN(c3ncc(C(=O)NO)cn3)CC2)c2ccccc21` as the molecule, how does the Potency read?
A: 1.05 µM (active)

Q: For `C=CC(=O)Nc1cccc(Nc2nc(NC3CCC(N(C)C)CC3)nc3c2ncn3C(C)C)c1` (stereo not given), which Potency is on record?
A: inactive

Q: For `CC(C)Oc1ccc(C(=O)N[C@H](CNC(=O)CN(C)C)Cc2ccc(-c3cn4cccc([C@H](C)O)c4n3)cc2)cc1Cl`, which Potency is on record?
A: 26.4 µM (active)

Q: Which Potency does the source give for `COc1cc([C@@H]2c3cc4c(cc3[C@H](O)[C@H]3COC(=O)[C@@H]23)OCO4)cc(OC)c1OC` here?
A: 0.418 µM (active)

Q: For `CC(Oc1ccc(O)cc1)(P(=O)(O)O)P(=O)(O)O`, which Potency is on record?
A: inactive

Q: With `Cc1noc(-c2ccc(CSCCC(=O)O)cc2)c1NC(=O)OC(C)c1ccccc1Cl` (stereo not given) as the molecule, how does the Potency read?
A: inactive

Q: For `CCOc1cc2c(c(F)c1OCC)C(=N)N(CC(=O)c1cc(N3CCOCC3)c(OC)c(C(C)(C)C)c1)C2`, which Potency is on record?
A: 20.9 µM (active)

Q: Which Potency does the source give for `CCC[C@@H](C=O)NC(=O)[C@H](CC(C)C)NC(=O)[C@H](CC(C)C)NC(=O)OCc1ccccc1` (Cbz-Leu-Leu-[Nva]-aldehyde) here?
A: 7.43 µM (active)

Q: Which Potency does the source give for `C[C@H]1O[C@H](O[C@H]2[C@H](O)[C@@H](O)[C@@H](O[C@H]3[C@H](O)[C@@H](O)C(O)O[C@H]3CO)O[C@H]2CO)[C@H](O)[C@@H](O)[C@H]1N[C@H]1C=C(CO)[C@@H](O)[C@H](O)[C@@H]1O` (stereo not given in full) here?
A: inactive

Q: With `COc1ccc(Nc2nccc(NCCO)n2)cc1` as the molecule, how does the Potency read?
A: inactive

Q: Which Potency does the source give for `CCN(CC)Cc1ccc2cc(COC(=O)Nc3ccc(C(=O)NO)cc3)ccc2c1` here?
A: 7.43 µM (active)

Q: With `CCC(C=C[C@@H]1OC(=O)C=C[C@H]1C)=C[C@H](C)CC=CC(C)=C[C@@H](C)C(=O)[C@@H](C)[C@H](O)[C@@H](C)CC(C)=CC(=O)O` as the molecule, how does the Potency read?
A: 0.196 µM (active)

Q: Which Potency does the source give for `Nc1ncn([C@@H]2O[C@H](CO)[C@@H](O)[C@@H]2O)c(=O)n1` here?
A: 11.8 µM (active)

Q: Which Potency does the source give for `COc1ccc(Nc2cc(-c3cnc(N)nc3)nc(N3CCOCC3)n2)cn1` here?
A: 1.48 µM (active)

Q: For `COc1ccc(C(C)=O)c(O)c1`, which Potency is on record?
A: inactive

Q: Which Potency does the source give for `C=CC(=O)Nc1ccc2ncnc(Nc3ccc(OCc4cccc(F)c4)c(Cl)c3)c2c1` here?
A: 23.5 µM (active) and 16.4 µM (active)

Q: With `CCOC(=O)[C@@H](N)Cc1ccc(-c2cc(O[C@H](c3ccc(Cl)cc3-n3ccc(C)n3)C(F)(F)F)nc(N)n2)cc1` as the molecule, how does the Potency read?
A: inactive

Q: With `CC(=O)N[C@@H]1[C@H](O[C@@H]2c3ccc(c(Cl)c3)Oc3cc4cc(c3O[C@H]3O[C@H](CO)[C@@H](O)[C@H](O)[C@H]3NC(=O)CCCCCCCC(C)C)Oc3ccc(cc3Cl)C[C@H]3NC(=O)[C@H](N)c5ccc(O)c(c5)Oc5cc(O)cc(c5)[C@H](NC3=O)C(=O)N[C@H]4C(=O)N[C@H]3C(=O)N[C@@H]2C(=O)N[C@@H](C(=O)O)c2cc(O)cc(O[C@H]4O[C@H](CO)[C@@H](O)[C@H](O)[C@H]4O)c2-c2cc3ccc2O)O[C@H](CO)[C@@H](O)[C@@H]1O` as the molecule, how does the Potency read?
A: inactive
